Screens from PubChem BioAssay.
This is a sample that favours compounds with a hit; in the whole collection about 5.2% have one here.
SMARCA2 act – SMARCA2 (BRM) function activators, primary screen, cell-based, luminescence, high throughput. AID 652017, 2013. activation, % at 9.1 µM. hit rate 1% among 370,000. MG213 cells, MMTV-luciferase reporter, dexamethasone, overnight; in the data active = activation above about 7.8%;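 note: 0% = vehicle wells and 100% = reference activator wells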
NadD inh – inhibitors of S. aureus NadD, primary screen, biochemical, colorimetric, uHTS; Nicotinate-nucleotide adenylyltransferase NadD (Staphylococcus aureus N315); purified NadD enzyme, colorimetric absorbance read-out; inhibition, % at 20 µM; hit rate 0.78% among 360,000; in the data active = inhibition above about 26%
esBAF inh – Bmi1 luciferase reporter increase in mESCs, primary screen, esBAF inhibitor project, mouse ES cells, Bmi1 luciferase knock-in, single point. 24 h; 100% = twice the neutral-well signal. reporter increase, % at 12.5 µM. hit rate 2% among 350,000. AID 602393, 2012; in the data active = activation above about 40%; inconclusive = no clear call, values can overlap the other calls;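 note: 0% = median of the plate's neutral control wells and 100% = double that signal; a rise in the Bmi1 reporter signal indicates esBAF inhibition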
SKN-1 block – suppressors of acrylamide-induced Pgst-4::GFP reporter in worms, primary screen, SKN-1 inhibitor project, whole organism, uHTS, GFP/RFP fluorescence ratio, strain VP596; C. elegans VP596 Pgst-4::GFP/RFP ratio, 24 h; inhibition, % at 21.8 µM; hit rate 0.49% among 360,000; AID 624304, 2012;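 active = interference check ratio from 0.5 to 1.5 plus GFP to RFP signal ratio inhibition reaching or exceeding a fixed threshold, cut at about 30% in these data, passing the limit was not always enough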
NR3A LBD binder – binders of NR3A ligand-binding domain, primary screen, biophysical, differential scanning fluorimetry, uHTS; Glutamate receptor ionotropic, NMDA 3A (GRIN3A) ligand-binding domain; Tm shift relative to glycine control, % at 25 µM; NR3A LBD differential scanning fluorimetry, Tm shift; 0% = protein alone, 100% = glycine-bound protein; AID 1259313, 2017; hit rate 2.5% among 340,000;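 active = melting temperature shift of at least 10% of the positive control shift, at one fixed dose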
Vif inh – HIV Vif self-association inhibitors, primary screen, imaging, HEK293T, single point; AID 602346, 2012; inhibition, % at 7.49 µM; HEK293T cells, Vif self-association by quenched fluorescence, 24 h; hit rate 0.35% among 340,000; in the data active = inhibition above about 50%, passing the limit was not always enough; inconclusive = no clear call, values can overlap the other calls; inactive = below about 31%
* = called active by the depositor; ? = inconclusive; / = no result given.

SMILES	SMARCA2 act	NadD inh	esBAF inh	SKN-1 block	NR3A LBD binder	Vif inh
O=C(O)CC(NC(=O)c1ccccc1NC(=O)c1ccccc1)C(=O)O (centres undefined)	-0.7	3.9	0.3	-19.8	28.0*	3.7
C[C@@H]1CN([C@@H](C)CO)C(=O)c2cccc(NS(C)(=O)=O)c2O[C@H]1CN(C)CC1CC1	/	/	4.7	/	/	/
CN(C)CCCNC(=O)C[C@@H]1CC[C@H]2[C@@H](COc3ccc(NC(=O)c4ccccc4F)cc3C(=O)N2C)O1	/	/	9.4	/	/	/
O=C(NCc1ccc(F)cc1)[C@H]1[C@H](CO)[C@H]2Cn3c(cccc3=O)[C@H]2N1CC1CC1	/	/	0.4	/	/	/
N=C1C(c2nc3ccccc3s2)=C(O)CN1CCCO	0.6	-0.6	4.7	6.9	/	0.5
CO[C@@H]1CN(C)C(=O)c2ccc(NC(=O)Nc3ccccc3)cc2OC[C@H](C)N(C(=O)Nc2c(C)noc2C)C[C@H]1C	/	/	-1.7	/	/	/
COc1cc(NC(=O)c2cc3ccccc3cc2O)c(OC)cc1Cl	-8.7	20.5	-17.7	-2.2	33.0*	-19.4
COC(=O)c1ccccc1NC(=O)C1CCCCC1C(=O)O (centres undefined)	-1.9	-5.3	0.0	1.6	2.4	-6.1
CNc1cnc(-c2cccc(C(=O)N3CCOCC3)c2)cn1	-2.9	-7.8	-1.0	-14.4	/	/
O=c1nc(Nc2ccccc2)sc2ccc([N+](=O)[O-])cc12	-1.7	2.0	/	5.1	19.9*	-2.1
CCCCCc1ccc(-c2cn(CN3C(=O)c4ccccc4C3=O)nn2)cc1	-0.1	16.3	5.1	-1.4	9.9	65.4*
CCOc1ccc(C2=Nc3ccccc3C(c3ccc(N4CCOCC4)cc3)=NN2)cc1	3.3	21.3	50.1*	30.4	0.6	-12.0
Cc1[nH]c2ccc(C(=O)NC3CCC(C)CC3)cc2c1C (centres undefined)	4.7	-4.8	55.9*	-8.2	-4.1	-4.0
O=C(C=Cc1ccco1)c1ccc([N+](=O)[O-])cc1	-1.4	1.2	-6.4	7.9	0.2	29.0
COc1ccc2c(c1)C(=NN)c1cc(OC)ccc1-2	4.8	-4.4	43.0*	12.4	-17.7	-2.3
C[C@H](CO)N1C[C@H](C)[C@H](CN(C)C(=O)Nc2cccc3ccccc23)Oc2c(NC(=O)Nc3ccc4c(c3)OCO4)cccc2C1=O	/	/	0.3	/	/	/
CC(=O)Nc1ccc(Nc2ncnc3c2cnn3-c2ccccc2)cc1	6.4	1.7	31.2	12.9	18.7*	-26.0
CCN=c1scc(-c2ccco2)n1/N=C/c1ccc(OC)c(O)c1	1.0	4.9	53.9*	12.0	-2.5	-1.0
[N-]=C=C1C(=O)NC(=O)C([n+]2ccc(-c3ccncc3)cc2)C1c1ccccc1C(F)(F)F (centres undefined)	-0.9	0.3	/	8.8	2.0	8.3
Cc1ccc(OC(C)C(=O)Nc2ccc(S(=O)(=O)Nc3cc(C)on3)cc2)cc1 (centres undefined)	-4.1	1.4	1.0	3.3	15.7*	24.5
C/C(=N\N=C(/N)c1nonc1N)c1ccc2c(c1)OCO2	5.3	-6.1	61.0*	8.2	0.4	-5.0
COc1ccc(NC(=O)Nc2nnc(-c3cccs3)s2)cc1	1.0	5.3	/	-2.9	16.3*	3.9
O=C(Cn1ccsc1=NC(=O)C(F)(F)F)c1ccccc1	4.4	-7.8	49.4*	9.3	-2.6	-0.4
Cc1cc(C(=O)COC(=O)CNC(=O)c2ccco2)c(C)n1Cc1ccco1	0.6	-3.7	/	3.3	0.7	6.8
O=C(NC1CCCC1)c1cc(-c2ccc(F)cc2)on1	4.7	-2.0	29.9	14.4	-2.0	0.2
SMILES	SMARCA2 act	NadD inh	esBAF inh	SKN-1 block	NR3A LBD binder	Vif inh
O=C1C=C(c2cc(C(F)(F)F)cc(C(F)(F)F)c2)C[C@@H](c2ccc(Cl)cc2)C1	-0.9	4.4	2.3	16.6	12.9*	-3.8
C[C@@H]1CN([C@@H](C)CO)C(=O)c2cc(NC(=O)NC3CCCCC3)ccc2O[C@@H](C)CCCCO[C@H]1CN(C)C(=O)CCCN(C)C	/	/	0.9	/	/	/
Cc1noc(C)c1S(=O)(=O)N(C)C[C@@H]1OCCCC[C@@H](C)Oc2ccc(NC(=O)NC(C)C)cc2C(=O)N([C@H](C)CO)C[C@@H]1C	/	/	-3.3	/	/	/
CCCNC(=O)N1[C@@H]2c3ccc(-c4cccc(OC)c4)c(=O)n3C[C@H]1[C@H](CO)[C@H]2C(=O)NCC	/	/	-3.4	/	/	/
O=C(Nc1nnc(S(=O)(=O)N2CCOCC2)s1)c1cccc(F)c1	2.1	-7.0	58.1*	6.9	-7.8	-9.3
Cc1c(Cl)cccc1NC(=O)Nc1ccc(C(N)=O)cc1	0.3	-3.4	/	6.0	11.2*	1.4
CC(=O)c1c(C)[nH]c(C(=O)Nc2nc(-c3ccc(-c4ccccc4)cc3)cs2)c1C	0.3	16.2	/	-0.2	11.0*	2.1
CC(C)NC(=O)C1CCCN(S(=O)(=O)c2cccs2)C1 (centres undefined)	-1.1	-4.3	4.4	10.5	10.8*	5.3
C[C@@H]1CN([C@H](C)CO)C(=O)c2cc(NS(=O)(=O)c3ccccc3)ccc2O[C@@H](C)CCCCO[C@@H]1CN(C)CC1CCCCC1	/	/	-2.4	/	/	/
CCOC(=O)c1c(-c2cccs2)csc1NC(C)=O	-0.7	-3.6	2.2	-1.7	-1.2	-1.8
COc1ccc(S(=O)(=O)N2CCCCCC2)cc1C(=O)Nc1cccc(C)n1	0.6	-2.5	9.1	-11.4	23.2*	0.3
CC1CCc2c(sc3ncn(Cc4ccc(C(=O)O)cc4)c(=O)c23)C1 (centres undefined)	-1.7	-2.4	12.3	9.9	-1.9	-12.7
O=C(O)C[C@H]1C=C[C@@H](NC(=O)c2ccccc2F)[C@H](CO)O1	/	/	2.1	/	/	/
N=C1/C(=C\c2ccc(OC(=O)c3ccc(F)cc3)cc2)C(=O)N=C2SC(N3CCCC3)=NN12	2.0	51.4*	1.9	13.1	-14.0	6.7
COC(=O)c1c(NC(=O)c2ccc(C)o2)sc2c1CCCCC2	3.9	-1.5	62.5*	2.1	5.0	-14.0
C[C@@H]1CN([C@H](C)CO)C(=O)c2cccc(NC(=O)c3ccncc3)c2O[C@H]1CN(C)S(=O)(=O)c1cn(C)cn1	/	/	-2.5	/	/	/
CCCC#Cc1cnc2c(c1)C(=O)N([C@H](C)CO)C[C@@H](C)[C@@H](CN(C)S(C)(=O)=O)O2	/	/	1.5	/	/	/
S=c1[nH]nc(-c2ccco2)n1/N=C/c1c(Cl)cccc1Cl	1.8	9.1	/	46.5*	1.7	1.1
CCc1sc(C(=O)Nc2ccc(N3CCOCC3)cc2)cc1C	6.7	5.5	/	0.1	-2.4	-2.6
CN(C)c1ccc(/C=N/N=C2/NC(=O)/C(=C/c3ccc([N+](=O)[O-])cc3)S2)cc1	-4.9	50.2*	-22.1	-11.9	-3.2	2.5
